The source of these data is PubChem BioAssay (EPA / NIEHS).

Experiment [1] addresses Myc proto-oncogene protein (Homo sapiens) (UniProt P01106). In words: ATG_Myc_CIS: Attagene CIS-FACTORIAL HepG2 Assay for human Myelocytomatosis (Myc) Proto-Oncogene Transcription Factor (AID 2282990). To be noted: HepG2, Attagene cis-reporter transcription factor activity; actives raise or lower the signal. An outline of the steps:
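DMSO-normalised, bidirectionally fitted reporter mRNA signal. HepG2 cells transfected with cis reporter constructs, treated 24 h; transcripts detected by RT-PCR, 6-FAM primer extension and CE.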

Experiment [2] in a line: ATG_NRF2_ARE_CIS: Attagene CIS-FACTORIAL HepG2 Assay for human Nuclear Factor Erythroid 2 Related Factor 2 (NFR2) response to Antioxidant Response Elements (ARE) (AID 2282992). The following applies: HepG2 Attagene ARE/NRF2 reporter, transcription factor activity; actives raise or lower the signal. An outline of the steps:
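Using transiently transfected HepG2 cells exposed for 24 h, reporter mRNA levels were determined by RT-PCR with fluorescent primer extension and capillary electrophoresis, analysed for gain or loss of signal against DMSO.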

For experiment [3], the target named is Cellular tumor antigen p53 (Homo sapiens) (UniProt P04637). In words: ATG_p53_CIS: Attagene CIS-FACTORIAL HepG2 Assay for human p53 Transcription Factor (AID 2282994). To be noted: HepG2 p53 cis-element reporter, Attagene mRNA; actives raise or lower the signal. An outline of the steps: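 In HepG2 cells, reporter transcription units under cis-regulatory promoters were transiently introduced. Following 24 h treatment, RNA was processed to labelled, digested cDNA fragments read by capillary electrophoresis; fitting was bidirectional versus DMSO.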
Cellular tumor antigen p53 (Homo sapiens), sequence (P04637 whole entry, looked up, the tested form may be a part): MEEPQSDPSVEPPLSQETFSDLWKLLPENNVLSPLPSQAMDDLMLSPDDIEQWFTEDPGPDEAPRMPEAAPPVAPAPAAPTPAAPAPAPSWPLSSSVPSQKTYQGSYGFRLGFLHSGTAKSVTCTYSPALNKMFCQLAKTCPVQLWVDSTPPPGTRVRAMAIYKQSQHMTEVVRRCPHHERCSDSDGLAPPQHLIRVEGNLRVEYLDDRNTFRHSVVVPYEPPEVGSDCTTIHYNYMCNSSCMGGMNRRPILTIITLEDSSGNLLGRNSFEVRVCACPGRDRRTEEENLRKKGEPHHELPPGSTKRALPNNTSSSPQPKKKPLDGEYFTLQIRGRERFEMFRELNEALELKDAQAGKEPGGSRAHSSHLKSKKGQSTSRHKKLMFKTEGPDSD

Experiment [4] in a line: BSK_3C_TissueFactor: BioMAP Diversity Plus: 3C Assay for Tissue Factor Biomarker Activity (AID 2282997). To be noted: BioMAP 3C HUVEC, tissue factor biomarker readout; actives raise or lower the signal. An outline of the steps:
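Readout: Tissue Factor ELISA. Cells: human primary umbilical vein endothelium. Time: 24 h after dosing. Analysis: bidirectional fit, DMSO baseline.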

The nature of experiment [5]: BSK_3C_uPAR: BioMAP Diversity Plus: 3C Assay for Urokinase-type plasminogen activator receptor (uPAR) Biomarker Activity (AID 2282998). To be noted: BioMAP 3C HUVEC, uPAR biomarker ELISA; actives raise or lower the signal. In outline: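 ELISA readout of uPAR on human vascular endothelium (umbilical vein primary cells), taken 24 h after chemical dosing. Increases and decreases are both fitted relative to DMSO vehicle.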
In general terms: In an ELISA, binding on a coated surface is turned into a signal by an enzyme label.

Experiment [6] can be described thus: BSK_3C_VCAM1: BioMAP Diversity Plus: 3C Assay for Vascular cell adhesion molecule 1 (VCAM1) Biomarker Activity (AID 2282999). The following applies: BioMAP 3C HUVEC, VCAM1 ELISA, cytokine-stimulated; actives raise or lower the signal. An outline of the steps:
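Vascular primary endothelium (human umbilical vein) was exposed to chemicals and assayed 24 h later. VCAM-1 levels came from ELISA, with DMSO serving as baseline for bidirectional fitting.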

Experiment [7] in a line: BSK_4H_Eotaxin3: BioMAP Diversity Plus: 4H Assay for Eotaxin 3 Biomarker Activity (AID 2283000).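 Note: CCL26 protein level quantified by ELISA in parallel with SRB cytotoxicity check.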 To be noted: primary human endothelial cells (HUVEC); actives raise or lower the signal. An outline of the steps:
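HUVEC, 24 h post-dose, ELISA for Eotaxin-3/CCL26. Gain or loss of signal fitted bidirectionally vs DMSO baseline.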

Experiment [8] has as its target human Peroxisome Proliferator-activated Receptor alpha (PPARa), PPARA (gene 5465) (UniProt Q07869). In words: ATG_PPARa_TRANS: Attagene TRANS-FACTORIAL HepG2 Assay for human Peroxisome Proliferator-activated Receptor alpha (PPARa) (AID 2283001; active = hit-call score of the fitted dose curve at least 0.9, where 1 is the maximum;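 for AC50: potency for gain of reporter signal over DMSO so agonist or activator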). In outline:
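Cells (HepG2) are transfected with multiple reporter transcription units, exposed to chemical for 24 h, then total RNA is reverse-transcribed and amplified. Labelled products are quantified by capillary electrophoresis; induction is referenced to DMSO.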

Read-out in experiment [9]: Intercellular Adhesion Molecule 1 (ICAM1), ICAM1 (gene 3383)
Nature of the experiment: BSK_3C_ICAM1: BioMAP Diversity Plus: 3C Assay for Intercellular Adhesion Molecule 1 (ICAM1) Biomarker Activity (AID 2283003). To be noted: primary human endothelial cells (HUVEC); actives raise or lower the signal. In outline: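 ELISA readout of ICAM1 in human umbilical vein endothelial cells in the 3C system, taken 24 h post-dose. Gain or loss of signal versus DMSO was fitted in both directions, with SRB total-protein staining run in parallel.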

Experiment [10] in a line: BSK_3C_Proliferation: Cell Proliferation Assessment in the BioMAP Diversity Plus: 3C Assay (AID 2283006).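 For AC50: potency may reflect either rise or fall in cell number versus DMSO.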 To be noted: primary human endothelial cells (HUVEC). In outline: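 Proliferation as total protein: sulforhodamine B (0.1%) stain of TCA-fixed subconfluent human umbilical vein endothelial cells, absorbance 560 nm, 48 h after dosing. Activity fitted in both directions against DMSO baseline.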

For experiment [11], the target named is human RAR-related Orphan Receptor gamma (RORg), RORC (gene 6097) (UniProt P51449). Nature of the experiment: ATG_RORg_TRANS: Attagene TRANS-FACTORIAL HepG2 Assay for human RAR-related Orphan Receptor gamma (RORg) (AID 2283011; active = hit-call score of the fitted dose curve at least 0.9, where 1 is the maximum). In outline:
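Readout: reporter transcript induction (RT-PCR, fluorescent primer extension, capillary electrophoresis) after 24 h compound exposure of transiently transfected HepG2 cells carrying a RORg-Gal4 chimera and GAL4-UAS reporters; DMSO served as baseline, with increasing signal fitted.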

The nature of experiment [12]: ATG_Oct_MLP_CIS: Attagene CIS-FACTORIAL HepG2 Assay for human Octamer-Binding Transcription Factor (Oct) (AID 2282993). The following applies: HepG2 Attagene cis-factorial Oct reporter, mRNA; actives raise or lower the signal. In outline:
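Transient MRTU transfection of HepG2 → 24 h compound treatment → RNA isolation, reverse transcription, PCR → 6-FAM primer extension, HpaI digest → capillary electrophoresis. Activity fitted both directions against DMSO.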

Experiment [13] concerns the target human Peroxisome Proliferator-activated Receptor delta (PPARd), PPARD (gene 5467) (UniProt Q03181). Nature of the experiment: ATG_PPARd_TRANS: Attagene TRANS-FACTORIAL HepG2 Assay for human Peroxisome Proliferator-activated Receptor delta (PPARd) (AID 2283002; active = hit-call score of the fitted dose curve at least 0.9, where 1 is the maximum). In outline: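 Measured quantity: GAL4-UAS reporter transcript induction in HepG2 after 24 h chemical dosing, with NR-Gal4 chimeras supplied by transient transfection. Detection by RT-PCR and capillary electrophoresis; upward fit against DMSO.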

In experiment [14] the target is Peroxisome proliferator-activated receptor gamma (Homo sapiens) (UniProt P37231). In words: ATG_PPARg_TRANS: Attagene TRANS-FACTORIAL HepG2 Assay for human Peroxisome Proliferator-activated Receptor-gamma (PPARg) (AID 2283007; active = hit-call score of the fitted dose curve at least 0.9, where 1 is the maximum). An outline of the steps:
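HepG2 cells transiently transfected with multiplexed GAL4-UAS reporter units and exogenous chimeric NR-Gal4 proteins; reporter mRNA quantified after 24 h compound exposure by RT-PCR, fluorescent labelling, HpaI digestion and capillary electrophoresis; gain-of-signal fitted versus DMSO baseline.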

Experiment [15] addresses Nuclear receptor subfamily 1 group I member 2 (Homo sapiens) (UniProt O75469). In words: ATG_PXR_TRANS: Attagene TRANS-FACTORIAL HepG2 Assay for human Pregnane X Receptor (PXR) (AID 2283008; active = hit-call score of the fitted dose curve at least 0.9, where 1 is the maximum). In outline: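 Multiplexed TRANS reporter panel in HepG2; this component tracks PXR-Gal4-driven reporter mRNA after 24 h dosing, measured by RT-PCR with capillary electrophoresis fluorescence, fitted against DMSO.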

The target of experiment [16] is Retinoic acid receptor RXR-alpha (Homo sapiens) (UniProt P19793). Nature of the experiment: ATG_RXRa_TRANS: Attagene TRANS-FACTORIAL HepG2 Assay for human Retinoid X Receptor alpha (RXRa) (AID 2283012; active = hit-call score of the fitted dose curve at least 0.9, where 1 is the maximum). In outline: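 TRANS format reporting activity of exogenous RXRa-Gal4 chimera in transiently transfected HepG2, 24 h exposure. Reporter transcripts quantified by RT-PCR with capillary electrophoresis, with gain of signal scored relative to DMSO.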
Retinoic acid receptor RXR-alpha (Homo sapiens), sequence (P19793 whole entry, looked up, the tested form may be a part): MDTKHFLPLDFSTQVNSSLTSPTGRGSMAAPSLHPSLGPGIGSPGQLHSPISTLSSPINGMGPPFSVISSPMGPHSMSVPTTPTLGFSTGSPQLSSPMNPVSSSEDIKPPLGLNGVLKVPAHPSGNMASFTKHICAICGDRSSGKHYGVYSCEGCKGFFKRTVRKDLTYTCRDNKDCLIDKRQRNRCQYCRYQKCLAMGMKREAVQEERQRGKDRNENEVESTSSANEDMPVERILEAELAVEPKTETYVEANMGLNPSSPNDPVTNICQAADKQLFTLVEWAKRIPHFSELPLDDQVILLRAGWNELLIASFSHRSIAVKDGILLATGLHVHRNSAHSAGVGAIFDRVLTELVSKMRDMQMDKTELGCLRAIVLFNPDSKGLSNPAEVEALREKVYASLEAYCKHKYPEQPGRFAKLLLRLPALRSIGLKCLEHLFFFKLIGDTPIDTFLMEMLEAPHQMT

The nature of experiment [17]: ATG_NF_kB_CIS: Attagene CIS-FACTORIAL HepG2 Assay for human Nuclear Factor Kappa B (NF-kB) (AID 2282991). The following applies: HepG2 Attagene cis-factorial NF-kB reporter mRNA; actives raise or lower the signal. In outline:
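HepG2 cells transiently transfected with multiplexed cis-element reporter units measuring endogenous transcription factor activity; reporter mRNA read 24 h after dosing by RT-PCR, fluorescent labelling, HpaI digestion and capillary electrophoresis. Bidirectional fit against DMSO baseline.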

Records with an inconclusive call do not appear. The source holds several records for some structures; these can differ, active in one and inactive in another. The source made the active and inactive calls. Rule for the calls, unless noted: active = hit-call score of the fitted dose curve at least 0.9, where 1 is the maximum; inactive = score below 0.9.

human Peroxisome Proliferator-activated Receptor alpha (PPARa), PPARA (gene 5465), sequence (Q07869 whole entry, looked up): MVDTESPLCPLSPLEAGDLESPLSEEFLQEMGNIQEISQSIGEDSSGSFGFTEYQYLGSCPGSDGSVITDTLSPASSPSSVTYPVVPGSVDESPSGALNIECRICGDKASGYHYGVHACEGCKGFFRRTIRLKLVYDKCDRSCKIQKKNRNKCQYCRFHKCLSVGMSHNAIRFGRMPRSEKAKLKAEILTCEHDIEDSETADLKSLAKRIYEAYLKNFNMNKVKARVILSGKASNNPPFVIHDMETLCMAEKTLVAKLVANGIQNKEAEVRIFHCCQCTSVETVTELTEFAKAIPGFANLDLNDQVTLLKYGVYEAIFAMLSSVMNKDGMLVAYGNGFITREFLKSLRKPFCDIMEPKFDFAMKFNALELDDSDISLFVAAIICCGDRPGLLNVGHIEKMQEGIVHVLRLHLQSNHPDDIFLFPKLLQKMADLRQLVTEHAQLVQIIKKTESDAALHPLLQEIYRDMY
Nuclear receptor subfamily 1 group I member 2 (Homo sapiens), sequence (O75469 whole entry, looked up, the tested form may be a part): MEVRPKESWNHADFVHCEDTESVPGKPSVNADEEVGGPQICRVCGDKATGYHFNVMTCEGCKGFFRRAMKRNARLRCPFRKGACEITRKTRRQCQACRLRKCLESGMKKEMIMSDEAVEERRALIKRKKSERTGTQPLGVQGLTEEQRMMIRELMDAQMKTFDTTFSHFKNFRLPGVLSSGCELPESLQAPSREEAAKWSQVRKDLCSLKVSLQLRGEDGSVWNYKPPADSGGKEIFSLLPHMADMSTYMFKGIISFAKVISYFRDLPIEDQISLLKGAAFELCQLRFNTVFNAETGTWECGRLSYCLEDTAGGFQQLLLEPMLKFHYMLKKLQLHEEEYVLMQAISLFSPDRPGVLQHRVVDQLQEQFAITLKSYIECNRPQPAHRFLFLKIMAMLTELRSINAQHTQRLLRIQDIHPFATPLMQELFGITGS
Peroxisome proliferator-activated receptor gamma (Homo sapiens), sequence (P37231 whole entry, looked up, the tested form may be a part): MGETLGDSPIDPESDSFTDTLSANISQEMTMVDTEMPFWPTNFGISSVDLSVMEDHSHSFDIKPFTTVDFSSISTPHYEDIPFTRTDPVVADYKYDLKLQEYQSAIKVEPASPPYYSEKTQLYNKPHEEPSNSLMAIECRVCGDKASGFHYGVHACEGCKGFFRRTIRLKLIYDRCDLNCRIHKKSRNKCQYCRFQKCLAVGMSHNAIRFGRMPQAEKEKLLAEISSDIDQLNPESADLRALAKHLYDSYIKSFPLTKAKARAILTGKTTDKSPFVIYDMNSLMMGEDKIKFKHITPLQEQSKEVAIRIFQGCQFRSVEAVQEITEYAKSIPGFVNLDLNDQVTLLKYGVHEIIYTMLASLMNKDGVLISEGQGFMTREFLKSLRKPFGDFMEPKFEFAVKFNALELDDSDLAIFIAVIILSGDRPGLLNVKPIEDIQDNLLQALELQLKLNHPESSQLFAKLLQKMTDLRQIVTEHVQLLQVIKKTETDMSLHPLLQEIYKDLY
Myc proto-oncogene protein (Homo sapiens), sequence (P01106 whole entry, looked up): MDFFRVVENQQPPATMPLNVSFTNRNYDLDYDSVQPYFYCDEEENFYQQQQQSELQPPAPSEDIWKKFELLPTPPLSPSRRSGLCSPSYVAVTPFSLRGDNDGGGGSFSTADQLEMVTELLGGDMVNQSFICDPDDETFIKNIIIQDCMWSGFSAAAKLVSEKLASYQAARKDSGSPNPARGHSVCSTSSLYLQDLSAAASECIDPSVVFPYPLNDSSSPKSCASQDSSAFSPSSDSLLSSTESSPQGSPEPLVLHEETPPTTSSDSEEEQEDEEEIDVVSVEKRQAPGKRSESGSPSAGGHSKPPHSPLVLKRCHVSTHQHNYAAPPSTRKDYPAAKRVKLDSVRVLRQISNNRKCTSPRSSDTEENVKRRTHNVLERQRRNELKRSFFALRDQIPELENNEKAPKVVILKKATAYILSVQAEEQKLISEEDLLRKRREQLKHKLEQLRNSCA
human RAR-related Orphan Receptor gamma (RORg), RORC (gene 6097), sequence (P51449 whole entry, looked up, the tested form may be a part): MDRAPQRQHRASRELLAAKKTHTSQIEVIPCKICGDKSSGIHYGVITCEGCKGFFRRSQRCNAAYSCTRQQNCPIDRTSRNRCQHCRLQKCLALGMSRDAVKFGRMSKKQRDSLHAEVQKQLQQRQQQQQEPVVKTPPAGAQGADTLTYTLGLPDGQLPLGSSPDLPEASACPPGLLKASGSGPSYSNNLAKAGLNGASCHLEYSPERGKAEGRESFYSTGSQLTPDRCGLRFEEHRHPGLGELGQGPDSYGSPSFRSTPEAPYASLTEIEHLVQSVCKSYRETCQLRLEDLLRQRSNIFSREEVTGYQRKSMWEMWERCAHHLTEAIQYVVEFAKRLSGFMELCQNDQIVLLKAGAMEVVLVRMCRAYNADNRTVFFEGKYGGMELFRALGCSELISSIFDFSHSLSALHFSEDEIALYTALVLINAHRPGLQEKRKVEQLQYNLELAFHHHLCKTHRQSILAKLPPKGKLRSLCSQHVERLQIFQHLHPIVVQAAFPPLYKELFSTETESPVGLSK
human Peroxisome Proliferator-activated Receptor delta (PPARd), PPARD (gene 5467), sequence (Q03181 whole entry, looked up, the tested form may be a part): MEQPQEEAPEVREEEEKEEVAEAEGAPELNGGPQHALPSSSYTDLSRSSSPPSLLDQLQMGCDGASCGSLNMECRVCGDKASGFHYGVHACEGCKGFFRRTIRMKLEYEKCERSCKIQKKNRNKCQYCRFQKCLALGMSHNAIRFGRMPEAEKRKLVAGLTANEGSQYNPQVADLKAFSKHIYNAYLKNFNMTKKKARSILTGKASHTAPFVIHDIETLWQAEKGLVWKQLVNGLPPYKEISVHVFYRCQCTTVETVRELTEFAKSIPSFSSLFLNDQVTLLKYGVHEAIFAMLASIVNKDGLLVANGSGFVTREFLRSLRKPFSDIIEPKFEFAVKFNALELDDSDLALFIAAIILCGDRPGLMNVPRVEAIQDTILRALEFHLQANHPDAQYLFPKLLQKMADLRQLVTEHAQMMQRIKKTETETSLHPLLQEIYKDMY

For the compound `CC1(C)C(=O)N(Cl)C(=O)N1Cl`, the result in [1], in experiment [2], in experiment [3], in experiment [4], in experiment [5] and in experiment [6] was inactive. In addition, the outcome in experiment [7], in [8], in experiment [9], in [10] and in experiment [11] was inactive.

Take `Nc1ccn([C@@H]2O[C@H](CO)[C@@H](O)[C@@H]2O)c(=O)n1`: the call in experiment [1], in experiment [2], in [12], in experiment [4], in [5] and in [6] was inactive. In addition, the outcome in experiment [7], in experiment [13] and in [9] was inactive. For the same compound, the AC50 – broadly, the concentration at which the activity in the assay is half-maximal – in [10] is 0.519 µM (active).

With `OCC(CO)(CO)CO`, the result in experiment [1], in [2], in experiment [4], in [5], in experiment [6] and in experiment [7] was inactive. Moreover, the compound was called inactive in experiment [8], in [13], in experiment [9], in experiment [10], in [14] and in experiment [15]. The compound was classed as inactive in [11] and in experiment [16]. For the same compound, in experiment [2], the half-maximal activity concentration (AC50) was 141 µM (active).

Take `CCCCCCCCCCCCCCCCOS(=O)(=O)O`: the result in [1], in [12], in experiment [4], in experiment [6], in [7] and in [9] was inactive. Further, the outcome in experiment [10], in experiment [15] and in [16] was inactive. The concentration at half-maximal activity (AC50) in experiment [2] is 27.3 µM (active); in [3], 24.9 µM (active); in experiment [8] it was 9.15 µM (active); in experiment [14], 16.9 µM (active).

`COCc1nnc(-c2ccc[n+]([O-])c2)n1-c1c(Cl)c(Cl)cc2[nH]c(=O)c(=O)[nH]c12`: the outcome in [1], in experiment [2], in experiment [12], in [4], in [6] and in experiment [7] was inactive. Further, the result in [9], in experiment [10], in experiment [15], in [11] and in experiment [16] was inactive.

In the case of `CCCCCCCCN(C)C`, the compound was called inactive in experiment [1], in [2], in experiment [3], in experiment [4], in experiment [5] and in experiment [6]. For the same compound, the outcome in experiment [7], in experiment [9], in [10], in experiment [15], in experiment [11] and in [16] was inactive.

Consider `C=CN1CCCC1=O`, for which the compound was classed as inactive in [1], in [2], in [3], in experiment [4], in experiment [6] and in experiment [7]. Moreover, the outcome in experiment [9], in [10] and in [16] was inactive.

Consider `OCCNCCO`, for which the call in experiment [1], in experiment [2], in experiment [12], in [4], in experiment [5] and in experiment [6] was inactive. For the same compound, the result in experiment [7], in experiment [13], in [9], in [10] and in experiment [16] was inactive.

For `O=C1CN(N=Cc2ccc([N+](=O)[O-])o2)C(=O)N1`, the outcome in [1], in [12], in experiment [3], in experiment [4], in experiment [5] and in experiment [6] was inactive. Also, the result in experiment [7], in [13], in experiment [9], in experiment [14], in [15] and in experiment [16] was inactive. For the same compound, the AC50 in [10] is 13.6 µM (active).

With `CC[C@H](C)C(=O)O[C@H]1C[C@H](O)C=C2C=C[C@H](C)[C@H](CC[C@@H](O)C[C@@H](O)CC(=O)O)[C@H]21`, the result in [1], in experiment [17], in experiment [2], in [4], in experiment [6] and in [7] was inactive. Besides, the outcome in [9], in experiment [10] and in experiment [11] was inactive.
